# Source: PubChem BioAssay AID651953 (The Scripps Research Institute Molecular Screening Center, 2012)
# Hit rate of the full screen: of about 2,400 compounds, about 430 (18%) were called active. Not all results are given here. Values without a mark were called inactive. Rule as the data show it: active = activation above about 12%; inactive = the rest.
# Assay: calcium activation in Ga16-expressing cells, counter-screen for TAAR1 antagonist project, cell-based, fluorescence (AID 651953);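 also: 0% = vehicle wells and 100% = saturating stimulus response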
# Settings: agonist counterscreen, at 3 µM, stronger effect = higher value
row,SMILES,activation
1,CC(C)(C)OC(=O)NCCCCCNC(=O)c1nc[nH]c1C(=O)NCc1ccccc1,7.75%
2,COc1ccc(S(=O)(=O)N(CC(=O)NCc2ccco2)c2ccc(F)cc2)cc1,7.35%
3,CCNS(=O)(=O)c1ccc(CCC(=O)N2CCN(c3cc(Cl)ccc3C)CC2)cc1,11.5% (active)
4,O=C(NCC1CCCO1)c1cc2c([nH]c3ccccc32)c(-c2ccc(F)cc2)n1 (stereo not given),6.43%
5,Cc1ccccc1OCC(=O)Nc1ccc(N2CCN(C(=O)C(C)C)CC2)c(Cl)c1,11.8% (active)
6,O=C(COC(=O)CCCSc1nc2ccccc2[nH]1)Nc1ccc(Oc2ccccc2)cc1,8.31%
7,CCOc1ccc(NC(=O)N2CC=C(n3c(=O)[nH]c4ccccc43)CC2)cc1,8.85%
8,Cc1cccc(NC(=O)c2ccc(COc3ccccc3[N+](=O)[O-])o2)n1,4.04%
9,CSC(=S)N/N=C/c1c[nH]c2ccccc12,6.16%
10,COc1ccc(CN(C)C(=O)c2cc(-c3ccc(C)cc3C)nc3ccccc23)c(OC)c1OC,11.6% (active)
11,COc1ccc(CC(=O)Nc2c(C(N)=O)oc3ccccc23)cc1,6.51%
12,O=C(COC(=O)c1ccccc1SCC(=O)N1CCCC1)Nc1ccccc1OC(F)F,9.11%
13,CC(C)Oc1cc(F)ccc1-c1cc(C(=O)Nc2ccc(F)cc2)[nH]n1,5.64%
14,CCOC(=O)C1=C(NC(=S)NC(=O)c2ccccc2)c2ccccc2CC1(C)C,11.8% (active)
15,COc1ccc(C(=O)Oc2ccc(-c3nnco3)cc2)cc1S(=O)(=O)N1CCOCC1,8.48%
16,COC(=O)Cc1nnn2c1[C@H](C)[C@H](c1ccccc1[N+](=O)[O-])OCC2,-1.09%
17,O=C(Oc1ccc(-c2nnco2)cc1)c1ccc(F)c(S(=O)(=O)N2CCOCC2)c1,11.4%
18,COc1ccc(CCNC(=O)C(=O)NCC2OCCN2S(=O)(=O)c2ccc(OC)c(C)c2)cc1 (stereo not given),7.62%
19,Cc1nn(-c2ccccc2)c(C)c1NC(=O)COC(=O)c1cc(Cl)ccc1O,11.4%
20,Cc1ccc(NC(=O)c2ccc(CSc3ncnc4nc[nH]c34)cc2)c(C)c1,7.81%
21,CC(=O)n1cc([C@H]2C=C(C(=O)N3CCOCC3)O[C@@H](OCc3ccc(CO)cc3)C2)c2ccccc21,8.38%
22,COc1cc(SC#N)ccc1N=Cc1c(C)[nH]n(-c2ccc(C)cc2)c1=O,7.36%
23,C/C(=N\Nc1ncc(Cl)cc1Cl)c1ccc(S(=O)(=O)NCc2ccco2)cc1,0.19%
24,COC(=O)[C@@]1(Sc2ccc(C)cc2)CC(=O)N(c2cccc(SC)c2)[C@@H]1c1ccccc1,7.65%
25,O=C(NCCN1CCOCC1)c1ccc(/C=C2\Sc3ccccc3N(Cc3ccc(F)cc3)C2=O)cc1,9.85%
26,COc1cc(/C=C2/C(=O)ON=C2C)ccc1OCc1ccccc1F,12.4% (active)
27,CNC(=O)c1ccsc1NC(=O)c1ccc(S(=O)(=O)N2CCc3ccccc32)cc1,9.94%
28,O=S1(=O)c2c(cccc2N2CCCCC2)O[C@H](COCc2ccccc2)CN1C1CC1,2.53%
29,Cc1onc(-c2c(F)cccc2Cl)c1C(=O)Nc1cccc(S(=O)(=O)N2CCCCC2)c1,9.53%
30,COC(=O)Cc1nnn2c1[C@H](C)[C@H](c1ccccc1Br)OCC2,9.39%
